Assay outcomes from PubChem.
D1 potentiator = Potentiators of Human D1 Dopamine Receptor: qHTS. D(1A) dopamine receptor (Homo sapiens), P21728. HEK293 TREx D1 cells, calcium flux, dopamine EC20 potentiation. potentiation, % at 10 µM. 360,000 tested, 0.036% active; in the data active means potentiation above about 30%; further: 0% is about no effect
Target sequence (P21728 whole entry, looked up): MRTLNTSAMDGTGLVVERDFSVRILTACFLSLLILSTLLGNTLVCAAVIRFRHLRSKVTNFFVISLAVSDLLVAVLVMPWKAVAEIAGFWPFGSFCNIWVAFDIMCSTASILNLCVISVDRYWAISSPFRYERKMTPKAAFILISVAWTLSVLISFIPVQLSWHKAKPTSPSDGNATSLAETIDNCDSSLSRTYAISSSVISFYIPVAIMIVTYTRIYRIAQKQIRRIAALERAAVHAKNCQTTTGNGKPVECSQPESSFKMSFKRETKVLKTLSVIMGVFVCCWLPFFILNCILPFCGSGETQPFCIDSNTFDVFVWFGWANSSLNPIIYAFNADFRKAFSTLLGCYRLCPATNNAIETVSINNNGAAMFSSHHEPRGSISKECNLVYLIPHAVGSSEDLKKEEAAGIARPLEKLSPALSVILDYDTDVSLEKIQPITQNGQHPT
D1 agonist = Allosteric Agonists of the Human D1 Dopamine Receptor: qHTS; D(1A) dopamine receptor (Homo sapiens), P21728; AID 504660, 2011; activation, % at 2 µM; HEK293 T-REx D1 cells, calcium flux, agonist mode; 360,000 tested, 1% active; further: 0% is about no effect
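Tetracycline-induced HEK293 TREx D1 cells, force-coupled to calcium signalling, were dye-loaded with a no-wash calcium kit. Compound was pin-added after a 10 s baseline. Fluorescence was read kinetically at 1 cycle/s for 180 s, with calcium rises flagged as agonism.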
TRHR ag = qHTS for Small Molecule Agonists and Allosteric Enhancers of Human TRH Receptor: Primary Screen for Agonists; TRHR cells, calcium flux fluo-8, FDSS agonist mode; activation, % at 2 µM; 360,000 tested, 0.18% active; AID 493084, 2011; Thyrotropin-releasing hormone receptor (Homo sapiens), P34981; further: 0% is about no effect
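TRHR-expressing cells, plated overnight in medium with 10% serum, were loaded with fluo-8 calcium dye at room temperature. After a 10 s baseline, library compound was pin-added and calcium release was recorded kinetically (ex 480/em 530) as agonist response.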
D1 antagonist = Antagonist of Human D 1 Dopamine Receptor: qHTS | activity change, negative = inhibition, % at 10 µM | HEK293 TREx D1 cells, calcium flux, dopamine EC80; stronger effect = lower value | D(1A) dopamine receptor (Homo sapiens), P21728 | 360,000 tested, 3.2% active | AID 504652, 2011; in the data active means activity change below about -30%; further: on the % scale 0 is the no-effect control and ±100 the full control effect
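Tetracycline-induced HEK293 T-REx cells with force-coupled D1 receptor were loaded with a no-wash calcium dye. Compound was added after a 10 s baseline and read kinetically for 180 s; EC80 dopamine was then added and calcium flux followed another 180 s.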
TRHR enhancer = qHTS for Small Molecule Agonists and Allosteric Enhancers of Human TRH Receptor: Primary Screen for Enhancers. TRHR cells, fluo-8 calcium fluorescence, EC20 TRH enhancement. AID 493056, 2011. 360,000 tested, 0.66% active. enhancement, % at 2 µM. Thyrotropin-releasing hormone receptor (Homo sapiens), P34981; in the data active means enhancement above about 30%; further: 0% is about no effect
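TRHR-expressing cells loaded with fluo-8 calcium dye were read kinetically (ex 480/em 530) during compound addition, then stimulated with an EC20 of TRH (10 nM final). Enhancement of the Gq-mediated intracellular calcium response was scored.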
* = called active by the depositor; . = not tested or not shown; ! = not confirmed by another sample. The list is not random: actives were taken first. Their share in the collection is about 4.6%. Unless noted, no stated cut-off is given here; in the data, active means activation above about 30%; inactive means the rest.

SMILES | D1 potentiator | D1 agonist | TRHR ag | D1 antagonist | TRHR enhancer
Cc1ccc(-n2c(=O)c3ccc(C(=O)NCc4ccccc4Cl)cc3n(CC(N)=O)c2=O)cc1 | 0 | 1 | 1 | 0 | -2
O=C(Cn1cc([N+](=O)[O-])cn1)NCCc1nc2ccccc2[nH]1 | -8 | 5 | 0 | -19 | -7
Cc1ccc(NC(=O)N2CCCC2C(=O)NCc2ccccc2Cl)cc1 (stereo unspecified) | -2 | 1 | 0 | -2 | -4
COc1ccc(CCNC(=O)c2c(C)nc3ccccn23)cc1OC | -4 | 0 | 1 | -9 | 5
CCn1cc(CNC(=O)c2ccc(OC3CCN(Cc4ccccn4)CC3)cc2)cn1 | -5 | 2 | 0 | 0 | -1
O=C1C(Cl)=C(NCCc2ccccc2)C(=O)N1CCc1ccccc1 | 0 | 0 | -1 | 3 | 4
CC(C)C[C@H](N)c1nnc(S(=O)(=O)Cc2ccc(F)cc2)o1 | -16 | 10 | 0 | -70* | -3
CCN1C(=O)/C(=C/C=C2/SCCN2C)SC1=S | 12 | 41* | 16 | 23 | -4
CCN(CC)CCCOc1ccc(C)cc1Br | -9 | 4 | 0 | -38* | -5
NC(=O)NC(=O)C(c1ccccc1)N1CCN(S(=O)(=O)Cc2ccccc2)CC1 (stereo unspecified) | . | 7 | 0 | -31* | -2
O=C(Nc1cc(C(F)(F)F)ccc1N1CCOCC1)c1ccc[n+]([O-])c1 | 2 | -3 | 0 | 0 | -2
CCC1N=C(SC)NC(C)=C1C(=O)c1ccccc1 (stereo unspecified) | -2 | 3 | 0 | 8 | 0
COc1ccc(C2=NCCc3cc(OC)c(OC)cc32)cc1OC | -3 | 2 | -1 | 9 | 3
COc1ccc(NS(=O)(=O)c2c(C(=O)N3CCCCCC3)c(C)n(C)c2C)cc1OC | -4 | 2 | 0 | 11 | 0
COc1ccc(S(N)(=O)=O)cc1C(=O)NCCCN1CCN(c2ccc(C)cc2)CC1 | -20 | 3 | 0 | -42* | -3
N#C/C(=C\c1ccc(-c2ccc(C(=O)O)cc2)o1)c1nc2ccccc2[nH]1 | -2 | 43* | 31*! | 3 | 4
CSc1ccc(/C=C/c2nc3ccccc3n2S(=O)(=O)c2ccc(Br)cc2)cc1 | 1 | 9 | -2 | -30* | -5
Cc1ccc(C(=O)C2=C(O)C(=O)N(CCCN(C)C)C23C(=O)N(C)c2ccccc23)o1 (stereo unspecified) | 5 | 2 | -1 | 8 | -1
C/C=C/c1ccc(OCC(=O)Nc2ccc(C(N)=O)cc2)c(OC)c1 | -7 | 1 | -1 | -53* | -1
O=C(O)CC1(CC(=O)Nc2ccc3ccccc3n2)CCCCC1 | -3 | 1 | 0 | 2 | 32*
c1cncc(CNc2ncnc3ccc(-c4ccco4)cc23)c1 | -10 | 0 | 0 | -77* | -5
COc1ccc(C2=NN(C(C)=O)C(c3cccs3)C2)cc1OC (stereo unspecified) | 1 | 1 | -1 | 20 | -2
Cc1ccc2cc3c(NS(=O)(=O)c4cccc5nonc45)nn(CC(C)C)c3nc2c1 | 2 | 0 | 1 | -1 | 0
CCCCOc1ccc(C(=O)Nc2ccc(CN3CCOCC3)cc2)cc1 | -7 | 19 | 3 | -36* | -6
COC(=O)c1cccnc1-n1c(=O)c2cccnc2n(CC(=O)Nc2ccc(C)cc2C)c1=O | 1 | -1 | 0 | 0 | 7
SMILES | D1 potentiator | D1 agonist | TRHR ag | D1 antagonist | TRHR enhancer
COc1ccc(C2CC(c3ccccc3)=NN2C(=O)COC(=O)C2CC2)cc1 (stereo unspecified) | -1 | 12 | 1 | -6 | 2
CCOc1cc(CNCCCN2CCOCC2)cc(Br)c1OCc1ccccc1Cl | 0 | 67* | 2 | -12 | 11
CCn1cc(CN2CCC(n3nccc3NC(=O)C3CCCC3)CC2)cn1 | -3 | 1 | 0 | -52* | 0
Cc1ccc(S(=O)(=O)CC2CSc3nnc(C)c(=O)n32)cc1 (stereo unspecified) | 1 | 1 | 0 | 8 | -1
COc1cc(OC)cc(C(=O)Nc2ccccc2-c2nnn(CC(N)=O)n2)c1 | 3 | 1 | 1 | 2 | 1
CCN(CC)c1ccc(NC(=O)COC(=O)Cc2ccsc2)cc1 | 3 | 6 | -1 | 3 | 4
